This is part of a sample that, as a whole, favours compounds with a hit. Of some 79,000 tested, about 15% had one in any assay. Calls of active or inactive are those of the source. Cut-off read from the data, not from the text of the source: active = growth inhibition above about 70%; inactive = the rest.
Key:
[1] = NCI Yeast Anticancer Drug Screen. Data for the rad52 strain (AID 147);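 note: 0% = growth of vehicle-treated control cultures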; details: S. cerevisiae rad52 mutant growth inhibition, active compounds read high
Procedure, shortened: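 Vehicle-treated cultures served as the reference for growth inhibition of compound-exposed yeast bearing a DNA repair mutation.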

[2] = NCI Yeast Anticancer Drug Screen. Data for the wt1 strain (AID 149);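 note: 0% = growth of vehicle-treated wt1 cultures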; details: S. cerevisiae wt1 strain (SPY 50644) growth inhibition, active compounds read high
Procedure, shortened: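 wt1 yeast, compound-treated; % growth inhibition vs vehicle control.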

[3] = NCI Yeast Anticancer Drug Screen. Data for the rad50EPP+ strain (AID 151);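 note: 0% = growth of vehicle-treated control cultures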; details: S. cerevisiae rad50 mutant strain, active compounds read high
Procedure, shortened: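 In this screen, rad50EPP+ yeast were exposed to compounds. Growth inhibition was scored against vehicle-treated controls.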

[4] = NCI Yeast Anticancer Drug Screen. Data for the mgt1 strain (AID 153); details: S. cerevisiae mgt1 mutant growth inhibition, active compounds read high
Procedure, shortened: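 mgt1 strain exposed; growth vs vehicle control recorded as inhibition.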

[5] = NCI Yeast Anticancer Drug Screen. Data for the rad50 strain (AID 155);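 note: 0% = growth of vehicle-only cultures of the same strain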; details: S. cerevisiae rad50 strain growth inhibition, active compounds read high
Procedure, shortened: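 Genetically altered yeast (DNA repair pathway); compound treatment; growth inhibition vs vehicle ctrl.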

[6] = NCI Yeast Anticancer Drug Screen. Data for the mec2-1 strain (AID 157); details: S. cerevisiae mec2-1 strain, active compounds read high
Procedure, shortened: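 Vehicle-treated cultures served as reference for growth inhibition of compound-exposed mec2-1 yeast.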

[7] = NCI Yeast Anticancer Drug Screen. Data for the rad14 strain (AID 159);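 note: 0% = growth of vehicle-treated control cultures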; details: S. cerevisiae rad14 strain growth inhibition, active compounds read high
Procedure, shortened: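 Test compounds were applied to a repair-deficient yeast strain. Its growth was then compared with that of cultures given vehicle alone, and inhibition was expressed relative to those controls.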

[8] = NCI Yeast Anticancer Drug Screen. Data for the sgs1 mgt1 strain (AID 161);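 note: 0% = growth of cultures given vehicle only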; details: S. cerevisiae sgs1 mgt1 strain, active compounds read high
Procedure, shortened: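 Mutant yeast exposed to compound; growth scored against vehicle-only wells.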

[9] = NCI Yeast Anticancer Drug Screen. Data for the CLN2oe strain (AID 163);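 note: 0% = growth of vehicle-only control cultures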; details: S. cerevisiae CLN2oe strain, active compounds read high
Procedure, shortened: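 Inhibition relative to vehicle-treated yeast is reported. Cells: strain with genetic alteration in cell-cycle control, grown with compound.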

[10] = NCI Yeast Anticancer Drug Screen. Data for the cln2 rad14 strain (AID 165);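 note: 0% = growth equal to vehicle treated cultures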; details: S. cerevisiae cln2 rad14 strain, active compounds read high
Procedure, shortened: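 Each compound was tested on cln2 rad14 yeast. Inhibition of growth was calculated against vehicle-exposed controls.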

[11] = NCI Yeast Anticancer Drug Screen. Data for the bub3 strain (AID 167); details: S. cerevisiae bub3 mutant strain, active compounds read high
Procedure, shortened: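 Yeast carrying a defined mutation is treated with each compound, and growth is compared with that of vehicle-exposed cells to give inhibition.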

[12] = NCI Yeast Anticancer Drug Screen. Data for the wt2 strain (AID 169);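 note: 0% = growth of vehicle-treated yeast cultures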; details: S. cerevisiae wt2 strain growth inhibition, active compounds read high
Procedure, shortened: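 Inhibition of yeast growth was determined after compound treatment, normalised to controls receiving only vehicle.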

[13] = NCI Yeast Anticancer Drug Screen. Data for the mlh1 strain (AID 171);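 note: 0% = growth of vehicle-treated control cultures of the same strain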; details: S. cerevisiae mlh1 strain growth inhibition, active compounds read high
Procedure, shortened: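 Vehicle-normalised growth inhibition of a repair- or checkpoint-altered yeast strain following compound treatment.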

[14] = NCI Yeast Anticancer Drug Screen. Data for the sgs1 strain (AID 173);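 note: 0% = growth of vehicle-only control cultures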; details: S. cerevisiae sgs1 mutant, active compounds read high
Procedure, shortened: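 Screen format: yeast with repair or checkpoint alterations, compound exposure, growth read relative to vehicle.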

[15] = NCI Yeast Anticancer Drug Screen. Data for the mlh1 rad18 strain (AID 175); details: S. cerevisiae mlh1 rad18 strain growth inhibition, active compounds read high
Procedure, shortened: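 Vehicle-treated cultures served as the reference for growth inhibition in a yeast strain carrying DNA damage repair alterations exposed to each compound.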

[16] = NCI Yeast Anticancer Drug Screen. Data for the rad18 strain (AID 177); details: S. cerevisiae rad18 mutant growth inhibition, active compounds read high
Procedure, shortened: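 Test articles were incubated with altered yeast defective in DNA damage repair. Results are given as inhibition of growth versus vehicle.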

[17] = at 5.0 µM (retest, dose inferred, filed as 0.5)
[18] = at 50.0 µM (retest, dose inferred, filed as 5.0)

Measured: growth inhibition

CCCCCCCC/C=C\CCCCCCCCN
active: [1]; at 33.0 µM 98% | [1]; at 100.0 µM 97% | [2]; at 33.0 µM 98% | [2]; at 100.0 µM 98% | [3]; at 33.0 µM 96% | [3]; at 100.0 µM 97% | [4]; at 33.0 µM 99% | [4]; at 100.0 µM 98% | [5]; at 33.0 µM 96% | [5]; at 50.0 µM 91.2% | [5]; at 100.0 µM 96% | [6]; at 33.0 µM 98% | [6]; at 50.0 µM 92.5% | [6]; at 100.0 µM 98% | [7]; at 33.0 µM 97% | [7]; at 100.0 µM 97% | [8]; [18] 98% | [8]; at 50.0 µM 93% | [9]; at 33.0 µM 98% | [9]; at 100.0 µM 97% | [10]; [18] 96% | [10]; at 50.0 µM 90% | [11]; at 33.0 µM 97% | [11]; [18] 97% | [11]; at 50.0 µM 91% | [11]; at 100.0 µM 96% | [12]; at 33.0 µM 98% | [12]; at 100.0 µM 97% | [13]; at 33.0 µM 97% | [13]; at 100.0 µM 97% | [14]; at 33.0 µM 97% | [14]; at 100.0 µM 96% | [15]; at 50.0 µM 91.3% | [16]; at 33.0 µM 97% | [16]; at 100.0 µM 97%
inactive: [1]; at 1.2 µM 4% | [1]; at 3.7 µM 0% | [1]; at 11.0 µM -10% | [2]; at 1.2 µM 13% | [2]; at 3.7 µM 17% | [2]; at 11.0 µM 9% | [3]; at 1.2 µM 17% | [3]; at 3.7 µM 21% | [3]; at 11.0 µM 21% | [4]; at 1.2 µM 18% | [4]; at 3.7 µM 30% | [4]; at 11.0 µM 22% | [5]; at 1.2 µM -1% | [5]; at 3.7 µM -7% | [5]; [17] 30% | [5]; at 11.0 µM -15% | [5]; [18] 64% | [6]; at 1.2 µM 1% | [6]; at 3.7 µM 15% | [6]; [17] 45% | [6]; at 11.0 µM -18% | [6]; [18] 30% | [7]; at 1.2 µM -22% | [7]; at 3.7 µM -21% | [7]; at 11.0 µM -19% | [8]; [17] -68% | [9]; at 1.2 µM 17% | [9]; at 3.7 µM 11% | [9]; at 11.0 µM 28% | [10]; [17] 42% | [11]; at 1.2 µM 0% | [11]; at 3.7 µM 14% | [11]; [17] -10% | [11]; at 11.0 µM 14% | [12]; at 1.2 µM -7% | [12]; at 3.7 µM -1% | [12]; at 11.0 µM -24% | [13]; at 1.2 µM -16% | [13]; at 3.7 µM -16% | [13]; at 11.0 µM -17% | [14]; at 1.2 µM -3% | [14]; at 3.7 µM -11% | [14]; at 11.0 µM -15% | [15]; [17] 26% | [15]; [18] 27% | [16]; at 1.2 µM -1% | [16]; at 3.7 µM 7% | [16]; at 11.0 µM -13%

O=Cc1ccccc1C=O
inactive: [1]; at 1.2 µM -13% | [1]; at 3.7 µM -11% | [1]; at 11.0 µM -7% | [1]; at 33.0 µM 4% | [2]; at 1.2 µM -35% | [2]; at 3.7 µM -31% | [2]; at 11.0 µM -17% | [2]; at 33.0 µM 0% | [3]; at 1.2 µM -8% | [3]; at 3.7 µM -13% | [3]; at 11.0 µM -2% | [3]; at 33.0 µM 6% | [3]; at 100.0 µM 34% | [4]; at 1.2 µM 4% | [4]; at 3.7 µM 9% | [4]; at 11.0 µM 20% | [4]; at 33.0 µM 36% | [5]; at 1.2 µM 14% | [5]; at 3.7 µM 12% | [5]; [17] -6% | [5]; at 11.0 µM 19% | [5]; at 33.0 µM 28% | [5]; [18] 16% | [5]; at 50.0 µM 44.6% | [6]; at 1.2 µM -17% | [6]; at 3.7 µM -22% | [6]; [17] -8% | [6]; at 11.0 µM -12% | [6]; at 33.0 µM 32% | [6]; [18] 32% | [7]; at 1.2 µM -17% | [7]; at 3.7 µM -12% | [7]; at 11.0 µM -8% | [7]; at 33.0 µM 23% | [8]; [17] -3% | [8]; [18] 43% | [8]; at 50.0 µM 40.3% | [9]; at 1.2 µM 4% | [9]; at 3.7 µM 7% | [9]; at 11.0 µM 3% | [9]; at 33.0 µM 22% | [10]; [17] 5% | [10]; at 50.0 µM 13.6% | [11]; at 1.2 µM 6% | [11]; at 3.7 µM 17% | [11]; [17] -32% | [11]; at 11.0 µM 14% | [11]; at 33.0 µM 23% | [11]; at 50.0 µM 24.4% | [12]; at 1.2 µM -20% | [12]; at 3.7 µM -26% | [12]; at 11.0 µM -15% | [12]; at 33.0 µM -35% | [13]; at 1.2 µM -6% | [13]; at 3.7 µM -5% | [13]; at 11.0 µM 1% | [13]; at 33.0 µM 36% | [14]; at 1.2 µM -19% | [14]; at 3.7 µM -25% | [14]; at 11.0 µM -15% | [14]; at 33.0 µM 2% | [16]; at 1.2 µM -4% | [16]; at 3.7 µM -5% | [16]; at 11.0 µM 0% | [16]; at 33.0 µM 26%
active: [1]; at 100.0 µM 73% | [2]; at 100.0 µM 90% | [4]; at 100.0 µM 91% | [5]; at 100.0 µM 89% | [6]; at 50.0 µM 80.5% | [6]; at 100.0 µM 90% | [7]; at 100.0 µM 86% | [9]; at 100.0 µM 85% | [10]; [18] 74% | [11]; [18] 76% | [11]; at 100.0 µM 81% | [12]; at 100.0 µM 86% | [13]; at 100.0 µM 84% | [14]; at 100.0 µM 72% | [16]; at 100.0 µM 88%

O=C1c2ccccc2C(=O)c2c(O)c(NCCNCCO)cc(O)c21
active: [1]; at 33.0 µM 88% | [1]; at 100.0 µM 92% | [2]; at 33.0 µM 71% | [2]; at 100.0 µM 83% | [3]; at 100.0 µM 92% | [4]; at 33.0 µM 91% | [4]; at 100.0 µM 96% | [5]; at 33.0 µM 89% | [5]; [18] 93% | [5]; at 50.0 µM 87.3% | [5]; at 100.0 µM 94%
inactive: [1]; at 1.2 µM -31% | [1]; at 3.7 µM -13% | [1]; at 11.0 µM 6% | [2]; at 1.2 µM 1% | [2]; at 3.7 µM -1% | [2]; at 11.0 µM 9% | [3]; at 1.2 µM -4% | [3]; at 3.7 µM 8% | [3]; at 11.0 µM 2% | [3]; at 33.0 µM 16% | [4]; at 1.2 µM 0% | [4]; at 3.7 µM 4% | [4]; at 11.0 µM 36% | [5]; at 1.2 µM -9% | [5]; at 3.7 µM -1% | [5]; [17] 19% | [5]; at 11.0 µM 21% | [6]; at 1.2 µM -3% | [6]; at 3.7 µM -12%

Reference: PubChem BioAssay (NCI)
